Assay outcomes (PubChem BioAssay)
TDP1 inh = inhibitors of human tyrosyl-DNA phosphodiesterase TDP1. Q9NUW8. recombinant TDP1, AlphaScreen DNA substrate cleavage. 350,000 tested, 0.28% active. AID 485290. Potency, µM (series often up to 130 µM), without a hit: at the highest dose activity change, negative = inhibition, most hits filed as inhibitors; further: nearly all actives have a fitted effect of over 40% in size
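Steps: enzyme plus compound, 15 min RT; add biotin/phosphotyrosine-FITC oligonucleotide (15 nM final), react 5 min; add donor/acceptor beads (10 ug/ml final), 10 min; read AlphaScreen. Tdp1 at 1 nM final.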
GCN5L2 inh = inhibitors of human GCN5L2 histone acetyltransferase; Q92830; GCN5L2 HAT assay, ThioGlo1 CoA-SH fluorescence; Potency, µM (top dose mostly 58.9 µM), without a hit: at the highest dose activity change, negative = inhibition, actives largely listed as inhibitors; 390,000 tested, 0.21% active; AID 504327
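GCN5L2 (20 nM) in 50mM HEPES pH 7.5, 0.1mM EDTA, 0.01% Tween-20 preincubated 15 min with compounds at room temperature. Reaction started with H3(1-25) 75uM, acetyl-CoA 70uM, ThioGlo1 50uM; CoA-thiol fluorescence (Ex340/Em540) read at 0 and 20 min.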
BLM inh = Bloom syndrome helicase (human) inhibition; P54132; 350,000 tested, 0.2% active; AID 2528; Potency, µM (series often up to 56.1 µM), without a hit: at the top dose activity change, negative = inhibition, actives largely listed as inhibitors; recombinant BLM DNA unwinding, fluorescence dequenching;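 further: plate controls were vehicle for no effect and no enzyme for full effect; nearly all actives have a fitted effect of over 35% in size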
Target sequence (P54132 whole entry, looked up): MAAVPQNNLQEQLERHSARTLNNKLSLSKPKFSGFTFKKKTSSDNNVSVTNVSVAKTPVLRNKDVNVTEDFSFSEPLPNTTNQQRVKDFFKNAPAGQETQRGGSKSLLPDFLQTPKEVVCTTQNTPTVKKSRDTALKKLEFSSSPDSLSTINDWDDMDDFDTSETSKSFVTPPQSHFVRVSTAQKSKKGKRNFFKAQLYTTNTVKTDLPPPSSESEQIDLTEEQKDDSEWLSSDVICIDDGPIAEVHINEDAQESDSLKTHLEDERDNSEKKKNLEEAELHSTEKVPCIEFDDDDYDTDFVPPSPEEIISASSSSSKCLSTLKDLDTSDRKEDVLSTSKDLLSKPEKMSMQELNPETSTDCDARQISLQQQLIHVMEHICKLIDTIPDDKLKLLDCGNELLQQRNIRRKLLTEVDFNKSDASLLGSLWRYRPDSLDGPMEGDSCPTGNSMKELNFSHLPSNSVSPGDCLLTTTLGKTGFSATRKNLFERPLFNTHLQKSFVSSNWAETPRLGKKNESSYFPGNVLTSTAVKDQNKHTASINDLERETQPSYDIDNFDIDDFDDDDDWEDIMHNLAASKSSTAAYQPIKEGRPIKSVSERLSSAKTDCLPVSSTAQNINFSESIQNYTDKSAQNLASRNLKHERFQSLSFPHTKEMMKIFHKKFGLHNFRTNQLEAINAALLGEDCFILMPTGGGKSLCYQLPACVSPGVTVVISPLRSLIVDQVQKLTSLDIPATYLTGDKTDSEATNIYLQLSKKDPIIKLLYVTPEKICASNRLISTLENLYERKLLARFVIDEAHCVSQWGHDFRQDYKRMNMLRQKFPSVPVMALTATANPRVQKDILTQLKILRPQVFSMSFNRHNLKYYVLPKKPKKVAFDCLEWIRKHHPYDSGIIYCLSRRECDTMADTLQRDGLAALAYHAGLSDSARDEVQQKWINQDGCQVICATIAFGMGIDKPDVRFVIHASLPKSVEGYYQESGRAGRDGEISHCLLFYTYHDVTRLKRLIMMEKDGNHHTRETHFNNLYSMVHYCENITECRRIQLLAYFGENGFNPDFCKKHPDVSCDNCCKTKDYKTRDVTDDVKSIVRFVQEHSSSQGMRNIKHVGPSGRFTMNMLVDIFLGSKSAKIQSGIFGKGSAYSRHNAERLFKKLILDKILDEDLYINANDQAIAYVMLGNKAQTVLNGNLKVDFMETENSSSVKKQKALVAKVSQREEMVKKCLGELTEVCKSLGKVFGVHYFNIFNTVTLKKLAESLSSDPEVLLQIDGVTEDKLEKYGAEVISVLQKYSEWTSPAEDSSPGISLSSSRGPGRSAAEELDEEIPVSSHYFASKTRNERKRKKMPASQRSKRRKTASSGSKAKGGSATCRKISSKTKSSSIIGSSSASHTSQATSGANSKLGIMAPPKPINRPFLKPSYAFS
RECQ1 inh-1 = RECQ1 (human) helicase inhibition; RECQ1 DNA unwinding, red fluorescence kinetic read; Potency, µM (highest dose often 57.3 µM), for inactives: at the highest dose activity, negative = inhibition, actives largely listed as inhibitors; 240,000 tested, 0.54% active; AID 2549;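 further: plate controls were vehicle for no effect and no enzyme for full effect; nearly all actives have a fitted effect of over 30% in size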
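RECQ1T1 50 nM; forked duplex (20 bp + 30-nt ss tails) 200 nM, ATP 2 mM final; pH 8.0, 2 mM MgCl2, 2.5 ug/ml poly(dI-dC); 15 min compound preincubation; discontinuous kinetic read over 2 h at RT.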
APEX1 inh = APE1 (human) endonuclease inhibition. P27695. recombinant APE1, TAMRA/BHQ-2 abasic DNA cleavage fluorescence. Potency, µM (series often up to 65.8 µM), inactives show at the highest dose activity change, negative = inhibition, most hits filed as inhibitors. 350,000 tested, 0.35% active;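 further: plate controls were vehicle for no effect and reference inhibitor for full effect; nearly all actives have a fitted effect of over 55% in size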
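Quantitative HTS: incision of a TAMRA/BHQ-2 double-stranded substrate bearing a tetrahydrofuran abasic site by 0.75 nM APE1 raises fluorescence. Substrate 50 nM final, added after 15 min compound preincubation at room temperature; progress as third-minus-first kinetic read difference.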
Lamin A splicing = modulators of lamin A splicing; 200,000 tested, 0.01% active; Potency, µM (series often up to 46.1 µM), for inactives: at the top dose ratio change, negative = inhibition, usual class: inhibitors; HeLa LMNA splicing GFP/RFP minigene ratio, 48 h; active means well fitted inhibition curve with a large enough effect in the signal ratio, with a control signal flat, not every such curve was filed as active; inconclusive means small, poorly fitted or top-dose-only effect, or effect the other way, or a change in a side signal; the % refers to the signal ratio
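S3 HeLa cells stably expressing lamin A-EGFP splicing minigene plus DsRed2, 600 cells/well, 48 h compound exposure at 37C. Laser-scanning cytometry; analysed as GFP (500-530 nm)/RFP (575-640 nm) total intensity ratio; 0.5% DMSO vehicle.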
RECQ1 conf = confirmation of human RECQ1 helicase inhibitors | shares compounds with RECQ1 inh-1 | RECQ1 helicase DNA unwinding, fluorescence | Potency, µM (doses to about 229 µM), without a hit: at the top dose activity change, negative = inhibition, actives largely listed as inhibitors | 610 tested, 28% active; further: nearly all actives have a fitted effect of over 45% in size
RECQ1 ADP FP = ADP displacement flagged in RECQ1 inhibitor counter-screen; shares compounds with RECQ1 inh-1; ADP fluorescence polarization displacement counterscreen; Potency, µM (top dose mostly 228 µM), for inactives: at the top dose activity change, negative = inhibition, usual class: inhibitors; 530 tested, 27% active; AID 2711; further: nearly all actives have a fitted effect of over 45% in size
RECQ1 inh-2 = confirmation of human RECQ1 helicase inhibitors; 1,100 tested, 15% active; shares compounds with RECQ1 inh-1; Potency, µM (highest dose often 119 µM), for inactives: at the top dose activity, negative = inhibition, actives largely listed as inhibitors; recombinant RECQ1 DNA unwinding, red fluorescence; AID 504841; further: nearly all actives have a fitted effect of over 50% in size
* hit, by the source's call; i = inactive; u = inconclusive; x = no result shown; [ ] = remark or other dose. This is a sample that favours compounds with a hit; in the whole collection about 0.9% have one here. Unless noted, the call rests on the fitted dose curve; in most records, active means well fitted curve in the direction sought with a large enough effect; inconclusive means small, poorly fitted or top-dose-only effect, or another doubt; inactive means no such curve, though single readings can be large; an effect the other way counts as inactive or inconclusive. Unless noted, on the % scale 0 is the no-effect control and ±100 the full control effect; potency means the concentration at half of the fitted maximal effect.

SMILES	TDP1 inh	GCN5L2 inh	BLM inh	RECQ1 inh-1	APEX1 inh	Lamin A splicing	RECQ1 inh-2	others
O=C(c1ncc[nH]1)c1ccco1	5%	-6%	-7%	i	-1%	9%	x
COc1cccc(NC(=O)CSc2nnc(NC(=O)NC3CCCCC3)s2)c1	8%	-8%	-3%	x	x	-19%[46 µM]	x
Cc1oc(-c2ccc(Cl)cc2)cc1-c1nn2c(-c3ccoc3C)nnc2s1	x	-29%	10µM*	14µM*	u	12%	x	RECQ1 conf=35µM*;RECQ1 ADP FP=14%[91.9 µM]
CCCCn1cnc2c(=O)[nH]c(N)nc21	4%	x	x	x	x	x	x	RECQ1 conf=-3%[69.1 µM]
O=S(=O)(Nc1cc(O)cc2cccnc12)c1ccc(Cl)s1	23%	x	u	-8%	1%	x	x
O=C(NCc1ccco1)C(=O)NCC1OCCN1S(=O)(=O)c1cc(F)ccc1F (configuration not stated)	-9%	-17%	-12%	18µM*	u	x	x	RECQ1 conf=6%[114 µM];RECQ1 ADP FP=-3%[91.9 µM]
CCNc1ncc2nc(-c3cc(F)cc(F)c3)c(=O)n(CCc3ccccc3)c2n1	x	u	-9%	u	u	u	16µM*
COC(=O)C(NS(=O)(=O)CCl)C(C)C (configuration not stated)	2%	x	1%	i	-2%	x	x
O=C1NC(=Nc2ccc(O)cc2)S/C1=C\C=C\c1ccco1	-11%	-3%	-24%	u	u	x	u
CCOc1ccc(/C=C(\C(=O)O)c2ccc(S(=O)(=O)N3CCOCC3)s2)cc1OC	-3%	-14%	-20%	1%	-7%	u	x	RECQ1 conf=-2%;RECQ1 ADP FP=u
CCCCCc1c2c(cc(O)c1C(=O)O)OC(=O)c1cc(C(=O)CCCC)c(OC)cc1O2	-5%	u	-3%	13µM*	u	x	u
COc1ccc2nc(NC(=O)C3CCCN(S(=O)(=O)c4cccc5nsnc45)C3)sc2c1 (configuration not stated)	8%	-21%	-7%	-21%	-8%	-11%	x	RECQ1 conf=-10%;RECQ1 ADP FP=24%
CCCCCC/C(C)=C1/SC(=S)NC1=O	-1%	-8%	-8%	-3%	-2%	7%	x
COc1ccccc1CNc1ncncc1-c1ccccc1C(F)(F)F	x	-10%	-2%	-7%	-1%	0%	x
CC(N)(C(=O)O)c1ccc(S(=O)(=O)O)cc1 (configuration not stated)	-4%	4%	x	-8%	u	x	x
CCOc1ccc(/C=C(\C(=O)O)c2ccc(S(=O)(=O)N3CCCCC3)s2)cc1OC	-10%	-8%	x	x	17%	x	x
Cc1ccc(C)c(Cn2c(-c3cccs3)nc3ccccc32)c1	0%	-3%	-10%	x	x	x	x
CC(O)(c1ccc(Cl)cc1)c1ccc(Cl)cc1	11%	3%	-13%	-8%	-8%	x	x
O=C1C=C(N(CCO)Cc2ccccc2)c2ccccc2C1=O	0%	-13%	u	u	-1%	-7%[9.22 µM]	u
O=c1c(-c2ccc([N+](=O)[O-])cc2)coc2c(O)c(O)ccc12	8%	-9%	-19%	8.9µM*	u	x	u
Cc1ccc(CSC2=Nc3sccc3C3=NC(=O)CN23)cc1	4%	u	-15%	32µM*	12%	3%	-4%
O=C1/C(=C/c2ccccn2)SC(=S)N1Cc1ccccc1	0%	2%	1%	-7%	u	x	x
Cc1ccc2c(c1)N(C(=O)CCC(=O)NCc1cccs1)CCO2	6%	-6%	0%	x	x	x	x
COc1cc(/C=C(\C#N)c2nc3ccccc3s2)cc([N+](=O)[O-])c1O	8%	u	u	u	u	x	35µM*
COc1ccccc1NC(=O)CSc1nc(O)cc(=O)n1-c1ccccc1OC	-2%	u	-2%	-4%	1%	1%	x
SMILES	TDP1 inh	GCN5L2 inh	BLM inh	RECQ1 inh-1	APEX1 inh	Lamin A splicing	RECQ1 inh-2	others
CCc1nnc(NS(=O)(=O)c2ccc(N/C=C\C(=O)c3cccc4ccccc34)cc2)s1	6%	-15%	-2%	u	15%	-6%	u
OC[C@H]1OC(O)[C@H](O)[C@@H](O)[C@@H]1O (some centres not stated)	5%	-2%	-3%	-20%	-3%	x	x
Cc1ccc(/C=c2/sc3nnc(-c4ccccc4Cl)n3c2=O)o1	-2%	u	u	-15%	u	6%	x
CC(C)(C)C1CCC(C(=O)OCC(=O)c2ccc[nH]2)CC1 (configuration not stated)	3%	-12%	-12%	u	10%	0%	-25%
CCCCC/C=C\C\C=C/C=C/C=C/[C@@H](SCC(N)C(=O)NCC(=O)O)[C@@H](O)CCCC(=O)O (some centres not stated)	5%	x	-1%	-1%	30%	x	x
O=C(O)C1CC=CCC1C(=O)Nc1cccc(Cl)c1 (configuration not stated)	-1%	-1%	3%	-1%	-1%	4%	x
CC[C@@]1([C@@H]2O[C@@H]([C@H]3O[C@@](O)(CO)[C@H](C)C[C@@H]3C)C[C@@H]2C)CC[C@@H]([C@]2(C)CCC3(C[C@H](O)[C@@H](C)[C@@H]([C@@H](C)[C@@H](OC)[C@H](C)C(=O)O)O3)O2)O1 (some centres not stated)	8%	-13%	-1%	-9%	-2%	x	x
Cc1cccc(C(=O)Nc2ccc(C(=O)/C=C/c3cccnc3)cc2)c1	2%	-4%	-15%	1.1µM*	3%	u	u	RECQ1 conf=-8%[114 µM]
CCn1c(C)nc2cc(C(=O)N/N=C/c3cccc(OC)c3O)ccc21	4%	-10%	-20%	25%	0%	x	x
